Test results as given in the supplement of paper PMC8728848.
Only a selection was taken, and the strongest signals are over-represented in it overall.

What was measured:
Assay in all cases: glycan array binding signal (z-score within array); higher = stronger binding
Conditions in all cases: glycan notation: IUPAC condensed, linker removed
[1] = molecular target: Fuc(a1-2)Gal(b1-3)GlcNAc(b1-2)Man(a1-3)[Fuc(a1-2)Gal(b1-3)GlcNAc(b1-2)Man(a1-6)]Man(b1-4)GlcNAc(b1-4)[Fuc(a1-6)]GlcNAc
Procedure, shortened: (§1)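 The binding signal is a Z-score computed within each array and averaged over linkers. Arrays of the same protein sequence at different concentrations or buffers were also averaged together. Data originate from 3228 arrays in the Consortium for Functional Glycomics database, kept only where the protein sequence was available.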

[2] = molecular target: Fuc(a1-2)Gal(b1-3)GlcNAc(b1-3)[Neu5Ac(a2-6)Gal(b1-4)GlcNAc(b1-6)]Gal(b1-4)Glc
Procedure, shortened: as §1

[3] = molecular target: Fuc(a1-2)Gal(b1-4)GlcNAc(b1-2)[Fuc(a1-2)Gal(b1-4)GlcNAc(b1-4)]Man(a1-3)[Fuc(a1-2)Gal(b1-4)GlcNAc(b1-2)Man(a1-6)]Man(b1-4)GlcNAc(b1-4)GlcNAc
Procedure, shortened: as §1

[4] = molecular target: Fuc(a1-2)Gal(b1-4)GlcNAc(b1-6)GalNAc
Procedure, shortened: as §1

[5] = molecular target: Fuc(a1-2)Gal6S(b1-3)GlcNAc6S
Procedure, shortened: as §1

[6] = molecular target: Fuc(a1-2)[Gal(a1-3)]Gal(b1-3)GlcNAc(b1-2)Man(a1-3)[Fuc(a1-2)[Gal(a1-3)]Gal(b1-3)GlcNAc(b1-2)Man(a1-6)]Man(b1-4)GlcNAc(b1-4)GlcNAc
Procedure, shortened: as §1

[7] = molecular target: Fuc(a1-2)[Gal(a1-3)]Gal(b1-3)GlcNAc(b1-6)GalNAc
Procedure, shortened: as §1

[8] = molecular target: Fuc(a1-2)[Gal(a1-3)]Gal(b1-4)GlcNAc
Procedure, shortened: as §1

[9] = molecular target: Fuc(a1-2)[Gal(a1-3)]Gal(b1-4)[Fuc(a1-3)]GlcNAc(b1-3)GalNAc
Procedure, shortened: as §1

[10] = molecular target: Fuc(a1-2)[GalNAc(a1-3)]Gal(b1-4)GlcNAc(b1-2)Man(a1-3)[Fuc(a1-2)[GalNAc(a1-3)]Gal(b1-4)GlcNAc(b1-2)Man(a1-6)]Man(b1-4)GlcNAc(b1-4)[Fuc(a1-6)]GlcNAc
Procedure, shortened: as §1

[11] = molecular target: Fuc(a1-2)[GalNAc(b1-3)]Gal
Procedure, shortened: as §1

Fuc(a1-4)GlcNAc = molecular target: Fuc(a1-4)GlcNAc
Procedure, shortened: as §1

[12] = molecular target: Gal(a1-3)Gal(b1-3)[Fuc(a1-4)]GlcNAc(b1-2)Man(a1-3)[Gal(a1-3)Gal(b1-3)[Fuc(a1-4)]GlcNAc(b1-2)Man(a1-6)]Man(b1-4)GlcNAc(b1-4)GlcNAc
Procedure, shortened: as §1

Gal(a1-3)GalNAc = molecular target: Gal(a1-3)GalNAc
Procedure, shortened: as §1

Gal(b1-3)Gal(b1-4)GlcNAc = molecular target: Gal(b1-3)Gal(b1-4)GlcNAc
Procedure, shortened: as §1

[13] = molecular target: Gal(b1-3)GlcNAc(a1-6)Gal(b1-4)GlcNAc
Procedure, shortened: as §1

[14] = molecular target: Gal(b1-3)GlcNAc(b1-3)Gal(b1-4)GlcNAc(b1-2)Man(a1-3)[Gal(b1-3)GlcNAc(b1-3)Gal(b1-4)GlcNAc(b1-2)Man(a1-6)]Man(b1-4)GlcNAc(b1-4)GlcNAc
Procedure, shortened: as §1

[15] = molecular target: Gal(b1-3)GlcNAc(b1-6)Gal(b1-4)GlcNAc
Procedure, shortened: as §1

[16] = molecular target: Gal(b1-3)GlcNAc(b1-6)GalNAc
Procedure, shortened: as §1

Gal(b1-4)Gal = molecular target: Gal(b1-4)Gal
Procedure, shortened: as §1

Gal(b1-4)Glc6S = molecular target: Gal(b1-4)Glc6S
Procedure, shortened: as §1

[17] = molecular target: Gal(b1-4)GlcNAc(a1-6)Gal(b1-4)GlcNAc
Procedure, shortened: as §1

[18] = molecular target: Gal(b1-4)GlcNAc(b1-2)[Gal(b1-4)GlcNAc(b1-4)]Man(a1-3)[Gal(b1-4)GlcNAc(b1-2)[Gal(b1-4)GlcNAc(b1-6)]Man(a1-6)]Man(b1-4)GlcNAc(b1-4)GlcNAc
Procedure, shortened: as §1

[19] = molecular target: Gal(b1-4)GlcNAc(b1-2)[Gal(b1-4)GlcNAc(b1-6)]Man(a1-6)[Gal(b1-4)GlcNAc(b1-2)Man(a1-3)]Man(b1-4)GlcNAc(b1-4)[Fuc(a1-6)]GlcNAc
Procedure, shortened: as §1

[20] = molecular target: Gal(b1-4)GlcNAc(b1-3)Gal(b1-3)GalNAc
Procedure, shortened: as §1

[21] = molecular target: Gal(b1-4)GlcNAc(b1-3)Gal(b1-4)[Fuc(a1-3)]GlcNAc(b1-3)Gal(b1-4)[Fuc(a1-3)]GlcNAc
Procedure, shortened: as §1

[22] = molecular target: Gal(b1-4)GlcNAc(b1-6)GalNAc
Procedure, shortened: as §1

[23] = molecular target: Gal3S(b1-4)[Fuc(a1-3)]GlcNAc
Procedure, shortened: as §1

Gal6S(b1-4)GlcNAc = molecular target: Gal6S(b1-4)GlcNAc
Procedure, shortened: as §1

GalNAc(a1-3)Gal = molecular target: GalNAc(a1-3)Gal
Procedure, shortened: as §1

B1: MGL2 (Mus musculus), Q8JZN1 (protein)
chain: MTMRYENFQNLEREEKNQEMRNGDKKGGMESPKFALIPSQSFLWRILSWTHLLLFSLGLSLLLLVVISVIGSQNSQLRRDLGTLRAILDNTTSKIKAEFQSLDSRADNFEKGISSLKVDVEDHRQELQAGRDLSQKVTSLESTLEKREQALKTDLSDLTDHVQQLETDLKALTCQLANLKNNGSEVACCPLHWTEHEGSCYWFSESEKSWPEADKYCRLENSHLVVVNSLEEQNFLQNRLANVLSWMGLTDQNGPWRWVDGTDFDKGFKNWRPLQPDNWHGHMLGGGEDCAHFSYDGRWNDDVCQRHYHWICETELGKASSAHSPQLIASVP
With B1 the “glycan array binding signal (z-score)” value [1] was -0.201, the “glycan array binding signal (z-score)” value [2] was -0.188 and the “glycan array binding signal (z-score)” value [3] was -0.106. The “glycan array binding signal (z-score)” value [4] was 1.79, the “glycan array binding signal (z-score)” value [5] was 0.028 and the “glycan array binding signal (z-score)” value [6] was -0.255. The “glycan array binding signal (z-score)” value [7] was 0.323, the “glycan array binding signal (z-score)” value [8] was -0.162 and the “glycan array binding signal (z-score)” value [9] was -0.252. The “glycan array binding signal (z-score)” value [10] was -0.211, the “glycan array binding signal (z-score)” value [11] was 12.2 and the “glycan array binding signal (z-score)” value (Fuc(a1-4)GlcNAc) was 0.024. The “glycan array binding signal (z-score)” value [12] was -0.193, the “glycan array binding signal (z-score)” value (Gal(a1-3)GalNAc) was -0.18 and the “glycan array binding signal (z-score)” value (Gal(b1-3)Gal(b1-4)GlcNAc) was -0.137. The “glycan array binding signal (z-score)” value [13] was 0.067, the “glycan array binding signal (z-score)” value [14] was -0.097 and the “glycan array binding signal (z-score)” value [15] was -0.035. The “glycan array binding signal (z-score)” value [16] was 2.02, the “glycan array binding signal (z-score)” value (Gal(b1-4)Gal) was -0.267 and the “glycan array binding signal (z-score)” value (Gal(b1-4)Glc6S) was -0.225. For the same binder, the “glycan array binding signal (z-score)” value [17] was -0.091, the “glycan array binding signal (z-score)” value [18] was -0.247 and the “glycan array binding signal (z-score)” value [19] was -0.193. The “glycan array binding signal (z-score)” value [20] was -0.14, the “glycan array binding signal (z-score)” value [21] was -0.1 and the “glycan array binding signal (z-score)” value [22] was 3.5. The “glycan array binding signal (z-score)” value [23] was -0.228, the “glycan array binding signal (z-score)” value (Gal6S(b1-4)GlcNAc) was -0.276 and the “glycan array binding signal (z-score)” value (GalNAc(a1-3)Gal) was 1.48.
